From PubChem BioAssay (NCI) come the findings set out here.

Test [1] can be described thus: NCI Yeast Anticancer Drug Screen. Data for the rad50 strain (AID 155).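 Also: 0% = growth of vehicle-only cultures of the same strain.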 Particulars: S. cerevisiae rad50 strain growth inhibition, hits give high values. Put shortly:
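Growth of the mutant yeast was measured after compound exposure and referenced to vehicle-treated cultures.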

Test [2] in a line: NCI Yeast Anticancer Drug Screen. Data for the mec2-1 strain (AID 157). Conditions: S. cerevisiae mec2-1 strain, hits give high values. Put shortly: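 Using mec2-1 yeast: add compound, measure growth, express inhibition versus vehicle-treated cultures.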
The nature of test [3]: NCI Yeast Anticancer Drug Screen. Data for the sgs1 mgt1 strain (AID 161).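 Also: 0% = growth of cultures given vehicle only.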 Particulars: S. cerevisiae sgs1 mgt1 strain, hits give high values. The gist of the method:
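Yeast cells carrying a defined DNA-repair defect were exposed to test compounds. Growth inhibition was measured relative to vehicle-treated controls.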

Test [4] is described as follows: NCI Yeast Anticancer Drug Screen. Data for the cln2 rad14 strain (AID 165).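 Also: 0% = growth equal to vehicle treated cultures.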 Particulars: S. cerevisiae cln2 rad14 strain, hits give high values. The gist of the method: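 Yeast strain cln2 rad14, bearing defects in cell cycle control and DNA repair, serves as the test system; values reflect growth inhibition compared with vehicle.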
A short description of test [5]: NCI Yeast Anticancer Drug Screen. Data for the bub3 strain (AID 167). Particulars: S. cerevisiae bub3 mutant strain, hits give high values. Put shortly: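 Whole-cell yeast assay. The mutant strain was incubated with compounds, and growth inhibition was determined by comparison with vehicle-treated cells.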
Test [6] can be described thus: NCI Yeast Anticancer Drug Screen. Data for the mlh1 rad18 strain (AID 175). Conditions: S. cerevisiae mlh1 rad18 strain growth inhibition, hits give high values. Put shortly: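 Steps: expose repair-defective yeast to compound; measure growth; express inhibition against vehicle-treated controls.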
The mark [7] stands for this setting: at 5.0 µM (retest, dose inferred, filed as 0.5).
Setting [8] is: at 50.0 µM (retest, dose inferred, filed as 5.0).

The panel holds about 79,000 compounds, 15% with a hit somewhere; the sample as a whole holds those more often. Unmarked numbers belong to inactive results. Activity calls are given as the source filed them. Rule as the data show it: active = growth inhibition above about 70%; inactive = the rest.

On to `OC(c1ccccc1)c1cccc2ccccc12` (configuration not stated), for which the growth inhibition in test [1] (setting [7]) was -1%; in test [1] (setting [8]) it was 47%; in test [1] (at 50.0 µM), 91.3% (active); in test [2] (setting [7]), -5%; in test [2] (setting [8]) it was 14%; in test [2] (at 50.0 µM), 67.3%. For the same compound, the growth inhibition in test [3] (setting [7]) is 20%; in test [3] (setting [8]), 25%; in test [3] (at 50.0 µM) it was -1.85%; in test [4] (setting [7]), -8%; in test [4] (setting [8]), 18%; in test [4] (at 50.0 µM), 44.8%. For the same compound, the growth inhibition in test [5] (setting [7]) is -1%; in test [5] (setting [8]), 30%; in test [5] (at 50.0 µM) it was 67%; in test [6] (setting [7]), -1%; in test [6] (setting [8]), 25%; in test [6] (at 50.0 µM), 43.1%.

As for `Nc1nc(-c2ccccc2)cc(-c2ccccc2O)n1`, the growth inhibition was 7% in test [1] (setting [7]); -1% in test [1] (setting [8]); 40.8% in test [1] (at 50.0 µM); 0% in test [2] (setting [7]); 15% in test [2] (setting [8]); 20.5% in test [2] (at 50.0 µM). In addition, the growth inhibition in test [3] (setting [7]) is 12%; in test [3] (setting [8]), 19%; in test [3] (at 50.0 µM), 62.6%; in test [4] (setting [7]), 13%; in test [4] (setting [8]), 9%; in test [4] (at 50.0 µM) it was 69.2%. Also, the growth inhibition in test [5] (setting [7]) is 9%; in test [5] (setting [8]) it was 23%; in test [5] (at 50.0 µM), 26.1%; in test [6] (setting [7]) it was 8%; in test [6] (setting [8]) it was 11%; in test [6] (at 50.0 µM), 67.7%.

As to `Cc1ccc2nc(-c3ccc(N)cc3)sc2c1`, the growth inhibition in test [1] (setting [7]) is 9%; in test [1] (setting [8]) it was 42%; in test [1] (at 50.0 µM), 75% (active); in test [2] (setting [7]), -2%; in test [2] (setting [8]) it was 8%; in test [2] (at 50.0 µM), 34.5%. For the same compound, the growth inhibition in test [3] (setting [7]) was -2%; in test [3] (setting [8]) it was 7%; in test [3] (at 50.0 µM) it was 43.9%; in test [4] (setting [7]), -8%; in test [4] (setting [8]) it was -6%; in test [4] (at 50.0 µM) it was 15%. Also, the growth inhibition in test [5] (setting [7]) was 14%; in test [5] (setting [8]), 68%; in test [5] (at 50.0 µM) it was 72.5% (active); in test [6] (setting [7]) it was -1%; in test [6] (setting [8]) it was 19%; in test [6] (at 50.0 µM) it was 41.3%.

As to `COc1ccc2c(Cc3ccc(Cl)cc3)cncc2c1O`, the growth inhibition is 5% in test [1] (setting [7]); 91% (active) in test [1] (setting [8]); 98.1% (active) in test [1] (at 50.0 µM); 14% in test [2] (setting [7]); 97% (active) in test [2] (setting [8]); 99.2% (active) in test [2] (at 50.0 µM). Also, the growth inhibition is 15% in test [3] (setting [7]); 96% (active) in test [3] (setting [8]); 97.2% (active) in test [3] (at 50.0 µM); 2% in test [4] (setting [7]); 87% (active) in test [4] (setting [8]); 99% (active) in test [4] (at 50.0 µM). In addition, the growth inhibition is 10% in test [5] (setting [7]); 93% (active) in test [5] (setting [8]); 99% (active) in test [5] (at 50.0 µM); 21% in test [6] (setting [7]); 96% (active) in test [6] (setting [8]); 99.1% (active) in test [6] (at 50.0 µM).

In the case of `O=C1C2C3C=CC(C3)C2C(=O)C2C3C=CC(C3)C12` (configuration not stated), the growth inhibition is 70% (active) in test [1] (setting [7]); 96% (active) in test [1] (setting [8]); 98.6% (active) in test [1] (at 50.0 µM); 58% in test [2] (setting [7]); 98% (active) in test [2] (setting [8]); 99.3% (active) in test [2] (at 50.0 µM). The growth inhibition was 65% in test [3] (setting [7]); 99% (active) in test [3] (setting [8]); 99% (active) in test [3] (at 50.0 µM); 23% in test [4] (setting [7]); 95% (active) in test [4] (setting [8]); 88% (active) in test [4] (at 50.0 µM). In addition, the growth inhibition in test [5] (setting [7]) is 53%; in test [5] (setting [8]), 96% (active); in test [5] (at 50.0 µM) it was 98.9% (active); in test [6] (setting [7]), 60%; in test [6] (setting [8]) it was 98% (active); in test [6] (at 50.0 µM) it was 99.2% (active).

As for `CCCN(CCC)C(=S)N/N=C/c1cccc(C)n1`, the growth inhibition was -8% in test [1] (setting [7]); 100% (active) in test [1] (setting [8]); 90.3% (active) in test [1] (at 50.0 µM); -33% in test [2] (setting [7]); 99% (active) in test [2] (setting [8]); 93.2% (active) in test [2] (at 50.0 µM). Also, the growth inhibition in test [3] (setting [7]) is -40%; in test [3] (setting [8]), 98% (active); in test [3] (at 50.0 µM), 92.8% (active); in test [4] (setting [7]), -9%; in test [4] (setting [8]), 100% (active); in test [4] (at 50.0 µM), 93.1% (active). The growth inhibition in test [5] (setting [7]) was -32%; in test [5] (setting [8]), 100% (active); in test [5] (at 50.0 µM), 92.5% (active); in test [6] (setting [7]), -8%; in test [6] (setting [8]), 99% (active); in test [6] (at 50.0 µM) it was 89.7% (active).

For `NC(=O)N/N=C1/CC2CCCCC2c2ccccc21` (configuration not stated), the growth inhibition in test [1] (setting [7]) is 12%; in test [1] (setting [8]), 92% (active); in test [1] (at 50.0 µM), 67.8%; in test [2] (setting [7]) it was -4%; in test [2] (setting [8]) it was 86% (active); in test [2] (at 50.0 µM), 13%. Besides, the growth inhibition is -2% in test [3] (setting [7]); 66% in test [3] (setting [8]); 58% in test [3] (at 50.0 µM); 0% in test [4] (setting [7]); 69% in test [4] (setting [8]); 19.2% in test [4] (at 50.0 µM). Moreover, the growth inhibition in test [5] (setting [7]) was 0%; in test [5] (setting [8]) it was 94% (active); in test [5] (at 50.0 µM) it was 86.2% (active); in test [6] (setting [7]) it was -6%; in test [6] (setting [8]), 94% (active); in test [6] (at 50.0 µM), 23.5%.

Take `C[n+]1c(-c2cccc(OCCCCCCCCCCOc3cccc(-c4c5cc(N)ccc5c5ccc(N)cc5[n+]4C)c3)c2)c2cc(N)ccc2c2ccc(N)cc21`: the growth inhibition in test [1] (setting [7]) was 99% (active); in test [1] (setting [8]), 81% (active); in test [1] (at 50.0 µM), 79.4% (active); in test [2] (setting [7]), 99% (active); in test [2] (setting [8]), 84% (active); in test [2] (at 50.0 µM), 84.4% (active). The growth inhibition in test [3] (setting [7]) is 99% (active); in test [3] (setting [8]), 85% (active); in test [3] (at 50.0 µM), 87.9% (active); in test [4] (setting [7]), 99% (active); in test [4] (setting [8]), 86% (active); in test [4] (at 50.0 µM), 88% (active). Further, the growth inhibition was 99% (active) in test [5] (setting [7]); 80% (active) in test [5] (setting [8]); 84.2% (active) in test [5] (at 50.0 µM); 97% (active) in test [6] (setting [7]); 68% in test [6] (setting [8]); 87.7% (active) in test [6] (at 50.0 µM).

In the case of `CCCCCCCCN(CCCCCCCC)CC(O)c1cc2c(c3ccccc13)CCCC2` (configuration not stated), the growth inhibition is 10% in test [1] (setting [7]); 95% (active) in test [1] (setting [8]); 99.2% (active) in test [1] (at 50.0 µM); 8% in test [2] (setting [7]); 96% (active) in test [2] (setting [8]); 99.4% (active) in test [2] (at 50.0 µM). For the same compound, the growth inhibition was 25% in test [3] (setting [7]); 96% (active) in test [3] (setting [8]); 99.3% (active) in test [3] (at 50.0 µM); 13% in test [4] (setting [7]); 94% (active) in test [4] (setting [8]); 99.2% (active) in test [4] (at 50.0 µM). Also, the growth inhibition in test [5] (setting [7]) was 28%; in test [5] (setting [8]), 95% (active); in test [5] (at 50.0 µM), 98.8% (active); in test [6] (setting [7]) it was 11%; in test [6] (setting [8]), 96% (active); in test [6] (at 50.0 µM) it was 98.8% (active).
